Compounds with a hit are over-represented: about 3.5% of the library has one in this group of screens.
GPR151 activ – activates the human receptor GPR151; PathHunter beta-arrestin GPR151 cells, luminescence; hit rate 1% among 650,000; AID 1508602; activation, % at 11.2 µM; in the data active means activation above about 4.9%;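 further: 0% = median of compound wells and 100% = cells with positive control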
MITF inh – inhibitors of human MITF; AlphaScreen MITF homodimerization, bead proximity signal; AID 1259374; inhibition, % at 2.6 µM; O75030; hit rate 0.91% among 650,000; in the data active means inhibition above about 50%;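 further: 0% = vehicle wells with protein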
Target sequence (O75030 whole entry, looked up): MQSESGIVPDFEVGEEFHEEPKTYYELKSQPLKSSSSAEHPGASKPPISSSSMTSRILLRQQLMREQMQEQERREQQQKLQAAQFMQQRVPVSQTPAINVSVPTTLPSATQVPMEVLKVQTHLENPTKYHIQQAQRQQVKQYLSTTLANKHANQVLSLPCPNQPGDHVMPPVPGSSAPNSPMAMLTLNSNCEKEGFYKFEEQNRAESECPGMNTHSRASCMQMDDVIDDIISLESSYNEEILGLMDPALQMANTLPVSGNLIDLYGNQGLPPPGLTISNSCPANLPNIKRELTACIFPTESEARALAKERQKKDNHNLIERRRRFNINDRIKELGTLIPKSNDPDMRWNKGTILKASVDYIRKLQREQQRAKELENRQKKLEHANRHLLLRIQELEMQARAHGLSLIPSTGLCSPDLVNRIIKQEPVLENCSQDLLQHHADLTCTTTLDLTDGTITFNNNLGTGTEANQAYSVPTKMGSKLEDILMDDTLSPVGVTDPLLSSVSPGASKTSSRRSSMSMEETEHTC
TEAD-YAP inh – TEAD-YAP interaction inhibition; HEK-TIYL cells, TEAD-Gal4/YAP UAS-luciferase luminescence; hit rate 1.4% among 640,000; inhibition, % at 9.12 µM; in the data active means inhibition above about 32%;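 further: 0% = median of test compound wells and 100% = reference inhibitor wells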
FBW7 act – human FBW7 E3 ligase activation, primary screen; Q969H0; AlphaScreen FBW7–phospho-cyclin E peptide binding, activator screen; normalized activity (activation), % at 26.1 µM; hit rate 0.13% among 650,000; AID 1259310; in the data active means normalized activity above about 1.9%;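 further: purified mutant Fbw7 with reduced substrate affinity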
An asterisk follows results filed as active.

Screening Nc1nonc1-c1nc2ccccc2n1CC(=O)N/N=C/c1ccncc1 returned GPR151 activ 1, MITF inh 0, TEAD-YAP inh 53* and FBW7 act 0.
Screening O=C(c1ccccn1)N1CCN(C(=O)c2ccccn2)CC1 returned GPR151 activ 0, MITF inh -11, TEAD-YAP inh 2 and FBW7 act 0.
Screening Clc1nc(Nc2ccc(N3CCOCC3)cc2)c2ncn(-c3ccccc3)c2n1 returned GPR151 activ -3, MITF inh 26, TEAD-YAP inh -7 and FBW7 act 0.
`Cc1ccc2cc(N)ccc2n1` gave GPR151 activ 0, MITF inh 6, TEAD-YAP inh -5 and FBW7 act 0.
For Cc1ccc(S(=O)(=O)c2ccc(Cl)cc2)cc1S(=O)(=O)Nc1ccc(Br)cc1 the results were GPR151 activ 2, MITF inh 1, TEAD-YAP inh 7 and FBW7 act 0.
CCOc1ccc(-c2cc(=O)n(CC(=O)NCc3cccs3)cn2)cc1 was read as GPR151 activ -2, MITF inh 5, TEAD-YAP inh 44* and FBW7 act 0.
COc1ccc(CCNc2ncnc3c2nc(N2CCOCC2)n3C(C)C)cc1 was read as GPR151 activ 1, MITF inh 3, TEAD-YAP inh -13 and FBW7 act 0.
`COc1ccccc1NC(=O)C1=C(C)NC(SCC(=O)Nc2ccccc2)=C(C#N)C1c1ccco1` (centres undefined) gave GPR151 activ 1, MITF inh 11, TEAD-YAP inh 3 and FBW7 act 0.
For Oc1c(C(Nc2cccnc2)c2ccccc2F)ccc2cccnc12 (centres undefined) the results were GPR151 activ -2, MITF inh 51*, TEAD-YAP inh 75* and FBW7 act -1.
Cc1ccc(-c2cccc3cnc(Nc4ccc(-n5cnc(-c6ccccn6)n5)cc4)nc23)cn1 was read as GPR151 activ 0, MITF inh 28, TEAD-YAP inh 28 and FBW7 act 5.7*.
For COc1ccc(C(=O)N=c2sc3cc(F)ccc3n2C)c(OC)c1 the results were GPR151 activ -1, MITF inh -1, TEAD-YAP inh 55* and FBW7 act 0.
`CC(C)(C)NS(=O)(=O)c1ccc(NC(=O)c2cccc([N+](=O)[O-])c2)cc1` gave GPR151 activ -1, MITF inh 26, TEAD-YAP inh 15 and FBW7 act 0.
For O=C(c1nsc(Cl)c1Cl)N1CCN(C(=O)c2nsc(Cl)c2Cl)CC1 the results were GPR151 activ 0, MITF inh 2, TEAD-YAP inh 0 and FBW7 act 0.
Screening CCn1c(SCC(=O)Nc2ccc(C)c(Cl)c2)nc2c1c(=O)n(C)c(=O)n2C returned GPR151 activ 1, MITF inh 10, TEAD-YAP inh 3 and FBW7 act 1.9*.
Screening COc1cc(C(=O)Nc2ccc(I)cc2)cc(OC)c1OC returned GPR151 activ 0, MITF inh -13, TEAD-YAP inh 35* and FBW7 act 0.
Screening CC(C)(C)NCCCCOc1cccc2ccccc12 returned GPR151 activ 0, MITF inh -12, TEAD-YAP inh 6 and FBW7 act 0.
`Cc1cccc(N2CCN(C(=O)c3ccc(N4CCCC4=O)cc3)CC2C)c1` (centres undefined) gave GPR151 activ 0, MITF inh -2, TEAD-YAP inh -2 and FBW7 act 0.
O=C(Cc1ccccc1)Nc1cc(Cl)c(O)c(Cl)c1 was read as GPR151 activ -11, MITF inh 5, TEAD-YAP inh 5 and FBW7 act 0.
Screening CC(Nc1cccc2ccccc12)C(=O)N/N=C/c1cc([N+](=O)[O-])ccc1O (centres undefined) returned GPR151 activ 2, MITF inh 24, TEAD-YAP inh 67* and FBW7 act 0.
For C/C(CC(=O)Nc1ccc(F)cc1F)=N\NC(=O)c1ccc(O)cc1 the results were GPR151 activ -1, MITF inh 16, TEAD-YAP inh -17 and FBW7 act 2.1*.
Screening COc1ccc2cc3cc(C(=O)Nc4cc(OC)c(OC)c(OC)c4)oc3nc2c1 returned GPR151 activ 1, MITF inh 7, TEAD-YAP inh 58* and FBW7 act 0.
Screening COc1ccc(-c2csc(N(CC3CCCO3)C(=O)CCCl)n2)cc1 (centres undefined) returned GPR151 activ 0, MITF inh -2, TEAD-YAP inh -18 and FBW7 act 0.
`COc1ccc(C(=O)N/N=C(\C)CC(=O)Nc2cccc3c2CCCC3)cc1OC` gave GPR151 activ -1, MITF inh 9, TEAD-YAP inh 32* and FBW7 act 0.
`Cc1nc2ccc(-c3cnn(-c4cccc(CN5CCOCC5)c4)c3)cc2c(=O)n1C` gave GPR151 activ 0, MITF inh -2, TEAD-YAP inh -4 and FBW7 act 0.
c1cnc2ccc(Nc3nc(NC4CC4)c4ncn(-c5ccsc5)c4n3)cc2c1 was read as GPR151 activ 1, MITF inh 18, TEAD-YAP inh 9 and FBW7 act 0.
`CN(C)c1ccc(C(CNC(=O)Cc2ccc(F)cc2)N2CCN(c3ccccc3)CC2)cc1` (centres undefined) gave GPR151 activ 1, MITF inh 72*, TEAD-YAP inh -1 and FBW7 act 0.
Screening CC(=O)NC(c1ccc(C)cc1)c1cc([N+](=O)[O-])c2cccnc2c1O (centres undefined) returned GPR151 activ 1, MITF inh 31, TEAD-YAP inh -10 and FBW7 act -1.
CCN(CC)c1ccc(C2Nc3ccccc3NC3=C2C(=O)CC(C)(C)C3)cc1 (centres undefined) was read as GPR151 activ 0, MITF inh 1, TEAD-YAP inh 54* and FBW7 act 0.
Screening Cc1ccc(C2C3=C(Nc4[nH]c(=O)[nH]c(=O)c42)c2ccccc2C3=O)cc1 (centres undefined) returned GPR151 activ 0, MITF inh 16, TEAD-YAP inh 39* and FBW7 act 0.
For Cc1cc(C)nc(N/N=C/c2cc(Br)cc(Br)c2O)n1 the results were GPR151 activ -2, MITF inh 50, TEAD-YAP inh 13 and FBW7 act -1.
CN(Cc1cc(Cl)c2cccnc2c1O)C1CCCCC1 was read as GPR151 activ 3, MITF inh 37, TEAD-YAP inh 83* and FBW7 act -1.
Screening CN(Cc1cc([N+](=O)[O-])c2cccnc2c1O)C1CCCCC1 returned GPR151 activ -2, MITF inh 114*, TEAD-YAP inh 29 and FBW7 act -1.
For NC(=O)c1ccccc1Nc1cc(NC(=O)Cc2ccc(F)c(F)c2)ncc1C(F)(F)F the results were GPR151 activ 1, MITF inh 9, TEAD-YAP inh 92* and FBW7 act 0.
For c1ccc(-c2ncn(-c3ccc(Nc4nccc(-c5cccc(N6CCOCC6)c5)n4)cc3)n2)nc1 the results were GPR151 activ 0, MITF inh 1, TEAD-YAP inh 80* and FBW7 act 0.
For CCOC(=O)C1C(c2ccc3c(c2)OCO3)NC(=S)NC1(O)C(F)(F)F (centres undefined) the results were GPR151 activ -1, MITF inh -13, TEAD-YAP inh -14 and FBW7 act 0.
Cc1ccc(/C=N/NC(=O)c2nc3nc(C)cc(C)n3n2)cc1 was read as GPR151 activ -1, MITF inh -7, TEAD-YAP inh -14 and FBW7 act 0.
